Results reported in PubChem BioAssay (NCI).
This is part of a sample that, as a whole, favours compounds with a hit. Of some 79,000 tested, about 15% had one in any assay. Activity calls are given as the source filed them. Rule as the data show it: active = growth inhibition above about 70%; inactive = the rest.

Legend:
[1] = NCI Yeast Anticancer Drug Screen. Data for the rad52 strain (AID 147);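 also: 0% = growth of vehicle-treated control cultures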; conditions: S. cerevisiae rad52 mutant growth inhibition, hits give high values
Method in brief: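 Here a repair-compromised yeast strain receives each compound; its growth is then quantified and normalised to vehicle-only controls.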

[2] = NCI Yeast Anticancer Drug Screen. Data for the wt1 strain (AID 149);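 also: 0% = growth of vehicle-treated wt1 cultures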; conditions: S. cerevisiae wt1 strain (SPY 50644) growth inhibition, hits give high values
Method in brief: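 Measured: growth of wt1 yeast under compound versus vehicle treatment, reported as inhibition.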

[3] = NCI Yeast Anticancer Drug Screen. Data for the rad50EPP+ strain (AID 151);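 also: 0% = growth of vehicle-treated control cultures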; conditions: S. cerevisiae rad50 mutant strain, hits give high values
Method in brief: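 Read-out is yeast growth inhibition relative to vehicle; cells used were the rad50EPP+ strain.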

[4] = NCI Yeast Anticancer Drug Screen. Data for the rad50 strain (AID 155);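 also: 0% = growth of vehicle-only cultures of the same strain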; conditions: S. cerevisiae rad50 strain growth inhibition, hits give high values
Method in brief: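 Growth of the mutant yeast was measured after compound exposure and referenced to vehicle-treated cultures.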

[5] = NCI Yeast Anticancer Drug Screen. Data for the mec2-1 strain (AID 157); conditions: S. cerevisiae mec2-1 strain, hits give high values
Method in brief: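 Using mec2-1 yeast: add compound, measure growth, express inhibition versus vehicle-treated cultures.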

[6] = NCI Yeast Anticancer Drug Screen. Data for the rad14 strain (AID 159);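 also: 0% = growth of vehicle-treated control cultures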; conditions: S. cerevisiae rad14 strain growth inhibition, hits give high values
Method in brief: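 Here, inhibition of yeast growth was measured after compound exposure, using a strain with a genetic defect in DNA damage repair and vehicle-treated cultures as the reference.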

[7] = NCI Yeast Anticancer Drug Screen. Data for the sgs1 mgt1 strain (AID 161);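 also: 0% = growth of cultures given vehicle only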; conditions: S. cerevisiae sgs1 mgt1 strain, hits give high values
Method in brief: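 Percent growth inhibition was derived by comparing compound-exposed mutant yeast with vehicle-exposed cultures. The strain carries alterations in DNA damage repair.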

[8] = NCI Yeast Anticancer Drug Screen. Data for the CLN2oe strain (AID 163);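 also: 0% = growth of vehicle-only control cultures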; conditions: S. cerevisiae CLN2oe strain, hits give high values
Method in brief: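 Whole-cell yeast growth assay. A strain engineered for altered cell-cycle control received compound, and inhibition relative to vehicle-treated cultures was recorded.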

[9] = NCI Yeast Anticancer Drug Screen. Data for the cln2 rad14 strain (AID 165);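 also: 0% = growth equal to vehicle treated cultures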; conditions: S. cerevisiae cln2 rad14 strain, hits give high values
Method in brief: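 Yeast strain cln2 rad14, bearing defects in cell cycle control and DNA repair, serves as the test system; values reflect growth inhibition compared with vehicle.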

[10] = NCI Yeast Anticancer Drug Screen. Data for the bub3 strain (AID 167); conditions: S. cerevisiae bub3 mutant strain, hits give high values
Method in brief: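 Whole-cell yeast assay. The mutant strain was incubated with compounds, and growth inhibition was determined by comparison with vehicle-treated cells.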

[11] = NCI Yeast Anticancer Drug Screen. Data for the wt2 strain (AID 169);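 also: 0% = growth of vehicle-treated yeast cultures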; conditions: S. cerevisiae wt2 strain growth inhibition, hits give high values
Method in brief: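 Treated yeast vs. vehicle-treated yeast: growth inhibition determined.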

[12] = NCI Yeast Anticancer Drug Screen. Data for the mlh1 strain (AID 171);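 also: 0% = growth of vehicle-treated control cultures of the same strain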; conditions: S. cerevisiae mlh1 strain growth inhibition, hits give high values
Method in brief: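 A yeast strain with a defined genetic lesion serves as the test organism. Cultures receive compound or vehicle, and growth is measured.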

[13] = NCI Yeast Anticancer Drug Screen. Data for the sgs1 strain (AID 173);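 also: 0% = growth of vehicle-only control cultures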; conditions: S. cerevisiae sgs1 mutant, hits give high values
Method in brief: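 A genetically defined yeast mutant is incubated with the test compound, and its growth is compared to that of the same strain given vehicle.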

[14] = NCI Yeast Anticancer Drug Screen. Data for the mlh1 rad18 strain (AID 175); conditions: S. cerevisiae mlh1 rad18 strain growth inhibition, hits give high values
Method in brief: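 Steps: expose repair-defective yeast to compound; measure growth; express inhibition against vehicle-treated controls.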

[15] = NCI Yeast Anticancer Drug Screen. Data for the rad18 strain (AID 177); conditions: S. cerevisiae rad18 mutant growth inhibition, hits give high values
Method in brief: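 Measured value is growth inhibition of a yeast strain bearing a DNA repair alteration, referenced to vehicle-treated cells.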

[16] = at 5.0 µM (retest, dose inferred, filed as 0.5)
[17] = at 50.0 µM (retest, dose inferred, filed as 5.0)

Measured: growth inhibition

CC1CC(Br)C(=O)O1 (stereo unspecified)
active: [1]; at 33.0 µM 89% | [1]; at 100.0 µM 92% | [2]; at 100.0 µM 88% | [3]; at 33.0 µM 88% | [3]; at 100.0 µM 89% | [4]; at 33.0 µM 74% | [4]; [17] 95% | [4]; at 50.0 µM 86.7% | [4]; at 100.0 µM 89% | [5]; at 33.0 µM 95% | [5]; [17] 98% | [5]; at 50.0 µM 92.2% | [5]; at 100.0 µM 95% | [6]; at 100.0 µM 85% | [7]; [17] 77% | [7]; at 50.0 µM 87.8% | [8]; at 33.0 µM 95% | [8]; at 100.0 µM 96% | [9]; [17] 86% | [9]; at 50.0 µM 84.8% | [10]; at 11.0 µM 74% | [10]; at 33.0 µM 96% | [10]; [17] 98% | [10]; at 50.0 µM 88.5% | [10]; at 100.0 µM 97% | [11]; at 100.0 µM 86% | [12]; at 33.0 µM 79% | [12]; at 100.0 µM 90% | [13]; at 100.0 µM 88% | [14]; [17] 97% | [14]; at 50.0 µM 83.8% | [15]; at 100.0 µM 88%
inactive: [1]; at 1.2 µM -27% | [1]; at 3.7 µM -35% | [1]; at 11.0 µM -18% | [2]; at 1.2 µM -48% | [2]; at 3.7 µM -49% | [2]; at 11.0 µM -22% | [2]; at 33.0 µM 67% | [3]; at 1.2 µM 12% | [3]; at 3.7 µM 11% | [3]; at 11.0 µM 34% | [4]; at 1.2 µM -67% | [4]; at 3.7 µM -55% | [4]; [16] -14% | [4]; at 11.0 µM -34% | [5]; at 1.2 µM -30% | [5]; at 3.7 µM -18% | [5]; [16] 1% | [5]; at 11.0 µM 31% | [6]; at 1.2 µM -49% | [6]; at 3.7 µM -42% | [6]; at 11.0 µM -30% | [6]; at 33.0 µM 58% | [7]; [16] 9% | [8]; at 1.2 µM -44% | [8]; at 3.7 µM -44% | [8]; at 11.0 µM -13% | [9]; [16] 39% | [10]; at 1.2 µM 8% | [10]; at 3.7 µM 22% | [10]; [16] 44% | [11]; at 1.2 µM -52% | [11]; at 3.7 µM -40% | [11]; at 11.0 µM -25% | [11]; at 33.0 µM 30% | [12]; at 1.2 µM -54% | [12]; at 3.7 µM -51% | [12]; at 11.0 µM -18% | [13]; at 1.2 µM -41% | [13]; at 3.7 µM -40% | [13]; at 11.0 µM -31% | [13]; at 33.0 µM 68% | [14]; [16] -9% | [15]; at 1.2 µM -57% | [15]; at 3.7 µM -50% | [15]; at 11.0 µM -28% | [15]; at 33.0 µM 69%

CC1=C(O)C(=O)C=C2C1=CC=C1[C@@]2(C)CCC2(C)[C@@H]3C[C@@H](C)C(=O)C[C@]3(C)CC[C@]12C (stereo partly specified)
inactive: [1]; at 1.2 µM 41% | [1]; at 3.7 µM 58% | [2]; at 1.2 µM 9% | [2]; at 3.7 µM 8% | [3]; at 1.2 µM 9% | [3]; at 3.7 µM 12% | [3]; at 11.0 µM 29% | [3]; at 33.0 µM 32% | [3]; at 100.0 µM 59% | [4]; at 1.2 µM 11% | [4]; at 3.7 µM 28% | [4]; [16] 4% | [5]; at 1.2 µM 5% | [5]; at 3.7 µM 24% | [5]; [16] 4% | [6]; at 1.2 µM -26% | [6]; at 3.7 µM -13% | [7]; [16] 16% | [8]; at 1.2 µM -13% | [8]; at 3.7 µM 10% | [9]; [16] 35% | [10]; at 1.2 µM -19% | [10]; at 3.7 µM -6% | [10]; [16] 38% | [11]; at 1.2 µM 0% | [11]; at 3.7 µM 0% | [12]; at 1.2 µM 14% | [12]; at 3.7 µM 31% | [13]; at 1.2 µM 17% | [13]; at 3.7 µM 42% | [14]; [16] 41% | [15]; at 1.2 µM 9% | [15]; at 3.7 µM 28%
active: [1]; at 11.0 µM 98% | [1]; at 33.0 µM 98% | [1]; at 100.0 µM 96% | [2]; at 11.0 µM 96% | [2]; at 33.0 µM 97% | [2]; at 100.0 µM 96% | [4]; at 11.0 µM 96% | [4]; at 33.0 µM 97% | [4]; [17] 97% | [4]; at 50.0 µM 88.3% | [4]; at 100.0 µM 97% | [5]; at 11.0 µM 97% | [5]; at 33.0 µM 98% | [5]; [17] 99% | [5]; at 50.0 µM 90.5% | [5]; at 100.0 µM 96% | [6]; at 11.0 µM 94% | [6]; at 33.0 µM 97% | [6]; at 100.0 µM 95% | [7]; [17] 96% | [7]; at 50.0 µM 87.3% | [8]; at 11.0 µM 98% | [8]; at 33.0 µM 98% | [8]; at 100.0 µM 95% | [9]; [17] 97% | [9]; at 50.0 µM 86.5% | [10]; at 11.0 µM 96% | [10]; at 33.0 µM 97% | [10]; [17] 97% | [10]; at 50.0 µM 87.9% | [10]; at 100.0 µM 96% | [11]; at 11.0 µM 93% | [11]; at 33.0 µM 97% | [11]; at 100.0 µM 96% | [12]; at 11.0 µM 95% | [12]; at 33.0 µM 98% | [12]; at 100.0 µM 96% | [13]; at 11.0 µM 96% | [13]; at 33.0 µM 97% | [13]; at 100.0 µM 96% | [14]; [17] 97% | [14]; at 50.0 µM 88.2% | [15]; at 11.0 µM 96% | [15]; at 33.0 µM 98% | [15]; at 100.0 µM 97%
